Mtb betalactam – beta-lactam sensitization of Mtb H37Rv; inhibition, % at 25 µM; actives 0.27% (n = 330,000); M. tuberculosis H37Rv growth with meropenem, percent inhibition; call rule not given here;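 note: growth measured after seven days incubation then overnight dye step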
Rv3671c inh – Rv3671c (M. tuberculosis) protease inhibition; P9WHR9; inhibition, % at 5.96 µM; actives 0.048% (n = 320,000); AID 2606; in the data active = inhibition above about 38%;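 note: extracellular domain of Rv3671c used as enzyme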
UGM FP inh – Mtb UDP-galactopyranose mutase inhibition | P9WIQ1 | purified UGM, fluorescence polarization probe displacement | inhibition, % at 10 µM | actives 0.06% (n = 320,000); in the data active = inhibition above about 10%, passing the limit was not always enough
Target sequence (P9WIQ1 whole entry, looked up): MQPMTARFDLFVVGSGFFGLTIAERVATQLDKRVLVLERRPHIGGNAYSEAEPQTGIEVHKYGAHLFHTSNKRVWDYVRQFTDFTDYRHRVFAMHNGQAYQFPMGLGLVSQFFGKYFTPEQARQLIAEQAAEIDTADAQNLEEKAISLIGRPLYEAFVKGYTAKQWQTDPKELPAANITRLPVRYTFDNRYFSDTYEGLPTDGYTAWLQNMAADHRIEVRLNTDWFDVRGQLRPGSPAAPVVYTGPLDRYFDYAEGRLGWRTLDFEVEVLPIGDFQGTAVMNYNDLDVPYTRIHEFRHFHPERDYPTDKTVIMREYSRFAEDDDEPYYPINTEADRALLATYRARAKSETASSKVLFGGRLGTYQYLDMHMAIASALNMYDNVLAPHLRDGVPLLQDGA
GDH-TPI inh – inhibits GDH-TPI coupling enzymes, artifact for Mtb FBA screen; inhibition, % at 4.8 µM; GDH-TPI coupled enzyme counterscreen, NADH absorbance; actives 1.2% (n = 360,000); in the data active = inhibition above about 30%
Mtb FBA inh – inhibitors of M. tuberculosis fructose-bisphosphate aldolase. P9WQA3. purified M. tuberculosis FBA, fluorescence read-out. inhibition, % at 1 µM. actives 2.3% (n = 360,000); in the data active = inhibition above about 27%
Hits are given with their value; 0 = inactive; ? = inconclusive; - = no result given; + = active, no number. Compounds with a hit are over-represented: about 3.5% of the library has one in this group of screens.

SMILES	Mtb betalactam	Rv3671c inh	UGM FP inh	GDH-TPI inh	Mtb FBA inh
O=S(=O)(NCC(c1cccnc1)N1CCN(Cc2ccccc2)CC1)c1cc(F)ccc1F (configuration not stated)	0	0	0	0	0
CCOC(=O)N/N=C/c1ccc(F)cc1F	0	0	0	0	0
CCN(CC)CCN(Cc1cc2ccc(C)cc2[nH]c1=O)C(=O)Nc1ccc(Cl)cc1	0	0	0	0	0
COc1cc(/C=N/n2c(C3CCCCC3)n[nH]c2=S)cc(Br)c1O	?	0	0	32.4	0
CN1CCc2c1nc1ccccc1c2NC(=O)CN1CCCC1	0	0	0	0	0
CCCc1[nH]n(-c2ccc([N+](=O)[O-])cc2)c(=O)c1C=NCCN1CCNCC1	0	0	0	-	-
O=C(/C=C/c1ccc(Br)cc1)Nc1ccc(S(=O)(=O)Nc2ncccn2)cc1	0	0	0	0	0
COc1cccc(Nc2nc3ccccc3nc2NS(=O)(=O)c2cccs2)c1	0	0	0	37.3	0
COC(=O)CNC(=O)CSc1nc2sc(-c3ccccc3)cc2c(=O)n1-c1ccccc1	0	0	0	47	0
CCOC(=O)C(Sc1cc(-c2ccccc2)nc2ncnn12)C(C)=O (configuration not stated)	0	0	0	0	0
OCCCCCNc1ncnc2ccccc12	0	0	0	0	0
COc1ccc(-c2oc3cccnc3c2-c2ccc(OC)nc2)cc1	0	0	0	0	138.8
CC1(C)CC(=O)C(C=Nc2ccc3c(c2)OCO3)=C(O)C1	0	0	0	54.2	0
COc1cc(C=O)ccc1O	-	-	-	58	0
COc1ccc2c(c1)CCC1(C)CC(=O)C(Br)=C21 (configuration not stated)	-	-	-	41.6	+
O=C(CCS(=O)(=O)c1ccccc1)Nc1nc(-c2ccc(F)cc2)cs1	0	0	0	34	0
O=c1[nH]c2cc3c(cc2cc1CN(CCCO)C(=S)NCc1ccco1)OCO3	0	0	0	0	0
Cc1ccc(C(=O)N/N=C/C=C/c2ccccc2)cc1	0	0	0	31	0
O=C1c2cccc3cccc(c23)C(=O)N1OS(=O)(=O)c1ccc(Cl)cc1	0	0	0	0	0
COc1ccc(C2SCC(=O)N2CCc2ccc(OC)c(OC)c2)cc1 (configuration not stated)	0	0	0	0	0
Cc1ccc2nc(-c3cccc(Br)c3)c(Cc3cccc(Cl)c3)n2c1	-	-	-	-	0
O=C(CC1S/C(=N/N=C/c2cccs2)NC1=O)Nc1ccccc1F (configuration not stated)	0	0	0	32.9	0
COc1ccc(C(=O)NC2CCc3ccccc32)cc1OC1CCN(C(C)=O)CC1 (configuration not stated)	0	0	0	0	0
COc1ccc2c(c1OC)c(=O)n1c3ccc(OC(C)C(=O)NCCCN4CCOCC4)cc3c3ccnc2c31 (configuration not stated)	0	0	0	0	153
CCN(CC)CCNC(=O)c1cc2c(-c3ccc(Cl)cc3)nn(C)c2s1	0	0	-	0	136
SMILES	Mtb betalactam	Rv3671c inh	UGM FP inh	GDH-TPI inh	Mtb FBA inh
O=C(N/N=C/c1ccc([N+](=O)[O-])cc1)c1cc(-c2ccc3c(c2)OCO3)n[nH]1	0	0	0	0	0
O=C1CS/C(=N\N=C\c2ccccc2Cl)N1CC1CC1	0	0	0	0	0
O=c1[nH]c(=S)n(-c2ccccc2)c(O)c1/C=N/N1CCCCC1c1cccnc1 (configuration not stated)	0	0	0	52	0
Cc1ccc(NC(=O)CN(C)C(=O)c2cc(-c3ccccc3)nn2-c2ccccc2)cc1	-	-	-	0	0
Nc1cc(=O)[nH]c(SCC(=O)Nc2nc3ccc([N+](=O)[O-])cc3s2)n1	0	0	0	-	-
CC1(C)SC(=S)N(/N=C/c2ccccc2)C1N(O)C(=O)Nc1ccc([N+](=O)[O-])cc1 (configuration not stated)	0	0	0	42	0
Cc1ccc([N+](=O)[O-])cc1-c1ccc(/C=N/NC(=O)CN2CCOCC2)o1	0	0	0	40.4	0
Cc1cc(C)cc(NC(=O)COC(=O)CCn2c(C)csc2=O)c1	0	0	0	0	0
CN(C)CCCN1C(=O)c2cccc3cccc(c23)C1=O	0	0	0	0	34
O=C(COc1ccc2c3c(c(=O)oc2c1)CCC3)NCC1CCC(C(=O)O)CC1 (configuration not stated)	0	0	0	0	0
CCCCCC(=O)Nc1ccc(C(=O)CN2C(=O)NC3(CCCCCC3)C2=O)cc1	0	0	0	0	0
CC(C)C[C@H]1CNC(=S)N1CC1CCCN1C[C@H](Cc1ccccc1)N1C[C@H](Cc2ccc(O)cc2)N(CC2CCCCCC2)C1=S (some centres not stated)	-	-	-	32.3	0
CC1=CN2C(=NC(=O)CC2(C)C(=O)N(CC(=O)NC2CCCC2)Cc2ccc(Cl)cc2)C=C1 (configuration not stated)	0	0	0	0	117
Cc1nn(-c2ccccc2)c2sc(-c3nnc(SCC(=O)O)o3)cc12	0	0	0	0	101.4
COC(=O)c1c(-c2ccccc2)csc1N	0	0	0	0	0
Cc1cc(SCC(=O)OCC(=O)N(C)c2ccccc2)nc2ccccc12	0	0	0	0	0
O=C(N/N=C/c1ccc([N+](=O)[O-])cc1)c1cccnc1	0	0	0	0	0
Nc1c(Cl)cc(Cl)cc1C(=O)OCC(=O)N1CCCC1=O	0	0	0	0	0
COc1ccc(/C=N/NC(=O)C(=O)Nc2ccccn2)cc1OC	0	0	0	42.9	0
CCN(CC)S(=O)(=O)c1ccc(C(=O)OCC(=O)NCCN2C(=O)CSC2=O)cc1	0	0	0	0	0
COCC(=O)/C=C1\Sc2ccccc2N1C	0	0	0	37	0
CCCC(=O)Nc1cccc(Oc2ccc3c(c2)C(=O)NC3=O)c1	0	0	0	0	0
CCOc1ccc(CCN2C(=S)N([C@@H](CC(C)C)CN3CCCC3CN3C(=S)NC[C@@H]3Cc3ccc(O)cc3)C[C@@H]2Cc2ccccc2)cc1 (some centres not stated)	-	-	-	37.5	0
Cc1ccc(N=Cc2ccc(N(C)C)cc2)cc1	0	0	0	39	0
COc1ccc(N=CC2=C(O)CCCC2=O)cc1	0	0	0	37.0	0
SMILES	Mtb betalactam	Rv3671c inh	UGM FP inh	GDH-TPI inh	Mtb FBA inh
COc1ccc(-c2cc(C(=O)N3CC(C)CC(C)C3)c3ccccc3n2)cc1 (configuration not stated)	0	0	0	0	50
COc1ccc2nc(-c3ccc(N)cc3)[nH]c2c1	0	0	0	0	+
O=C(c1cnc2n(c1=O)CCS2)N1CCCc2ccccc21	0	0	0	0	0
COc1ccc(-c2cc(C(F)F)n3ncc(C(=O)N4CCCCC4)c3n2)cc1	0	0	0	42	0
COc1cc(C(O)c2nc(-c3cccc4cccnc34)cs2)ccc1F (configuration not stated)	-	-	-	0	0
CC1(c2ccccc2Cl)NC(=O)N(CC(=O)Nc2ccc(N3CCCCC3)cc2)C1=O (configuration not stated)	0	0	0	0	0
Cc1cc2nc(-c3ccc[nH]c3=O)n(Cc3ccc(F)cc3)c2cc1C	0	0	0	0	198.4
CC(C)c1ccc(-c2nc3c([nH]2)c(=O)n(C)c(=O)n3C)cc1	0	0	0	0	0
Cc1ccc2c(CN3CCN(S(=O)(=O)c4ccc(Cl)cc4)CC3)cc(=O)oc2c1C	-	-	-	0	0
COc1cc(/C=N/NC(=O)C(=O)NCc2ccco2)cc(Br)c1O	0	0	0	54	0
CCCc1nc2oc3c(NCCN(C)C)ncnc3c2c2c1CCCC2	0	0	0	0	0
COc1ccc(OC(=O)N(C)C[C@H]2OCc3cn(nn3)CCCC(=O)N([C@H](C)CO)C[C@@H]2C)cc1	-	-	-	0	0

Compound activity as filed in PubChem BioAssay.
